The results in this text go back to ChEMBL document CHEMBL3988442, “University of Dundee, Small-Polar-MMV Screening Library” (2021).

Out of some 48,000 compounds screened, about 13,000 (27%) showed an effect of 50% or more. The list shows a part of the results.

This test relates to Wolbachia pipientis. The test is described as follows: Anti-Wolbachia Cell-Based Screen. Type of test: functional. Also noted: scale not given: in the data most compounds retested in dose-response had high values. The following applies: 5 µM.
With `O=C(NC1CCC(O)CC1)c1cnc2c(cnn2C2CCCC2)c1` (stereo not given), the “Percent Effect” value is reported as -3.379%.
For `O=C(NCC1CC1)[C@@H]1C[C@@H]2CCN(Cc3ccccc3)C[C@H]2O1` the value was 100.1%; for `OCC1(O)CCN(c2ncccc2C(F)(F)F)CC1`, 1.862%; for `Cc1noc([C@@H]2C[C@H](NC(=O)Nc3ccccc3)CN2C)n1`, 1.901%.
Regarding `CNc1cncc(C2CCCN2Cc2cccc(C)n2)n1` (stereo not given), the “Percent Effect” value is 107%.
For the compound `COc1ccc2c(c1)CN(c1nc(C)cc(C)n1)CC2`, the “Percent Effect” value is listed as -6.244%.
For `Cc1cccc(NC(=O)Cc2cnc3n(C)c(=O)[nH]c(=O)n23)c1` the value was 101.4%.
As to `Cc1cc(C(=O)N2CCCC2)ccc1NS(C)(=O)=O`, the “Percent Effect” value is on record as -1.573%.
The same measure for `CC(=O)N1CCCn2nc(CNc3cc(C)ncn3)cc2C1`: 18.58%.
For `COCCOc1ccccc1CNCC1COC2(CCCC2)O1` (stereo not given) the value was 0.05602%; for `O=C(NCC1CC1)[C@@H]1CC[C@@H]2[C@@H](CCN2Cc2ccco2)O1.O=C(O)C(F)(F)F`, 95.42%.
Turning to `COc1ccc(CN(C)Cc2ccnc(C3CCCO3)n2)cc1` (stereo not given), the “Percent Effect” value is 120.3%.
Regarding `CN(CC(=O)N1CCc2[nH]c3ccccc3c2C1)CC1OCCO1`, the “Percent Effect” value is on record as 105.4%.
In the case of `CC(C)n1nc2c(cc1=O)CN(CC(=O)N(C)c1nccs1)CC2`, the “Percent Effect” value is on record as -24.74%.
The same measure for `Cc1cc(C(=O)N(C)S(C)(=O)=O)ccc1F`: -1.159%; for `CCc1nccn1C1CCCN(C(=O)c2ccnc(N(C)C)c2)C1` (stereo not given): 1.194%; for `Cc1nn(C)c(C)c1CN(C)C(=O)c1cccc(CCC(C)(C)O)c1`: -10.94%.
For `CNC(=O)CN1CCC(c2cc(OC)cc(OC)c2)C1` (stereo not given) the value was 8.564%.
For the compound `CNC(=O)CS(=O)(=O)C1CCN(S(=O)(=O)c2c(F)cccc2F)CC1`, the “Percent Effect” value is reported as 3.089%.
As for `O=C(c1ccncc1)N1CCC(O)(Cn2ccc3ccncc32)CC1`, the “Percent Effect” value amounted to -4.152%.
As to `CCCOC(C)C(=O)N1CCC(O)(c2ccc3nc(C)ccc3c2)CC1` (stereo not given), the “Percent Effect” value amounted to -16.84%.
`COc1ccccc1CNC(C)c1ccc(-n2ccnc2)cc1.Cl` (stereo not given): the “Percent Effect” value is 2.759%.
Turning to `O=C(CSCc1ccccn1)NCC1CC1`, the “Percent Effect” value is 22.7%.
In the case of `OC(CNCCn1cccn1)c1ccc2c(c1)OCCO2` (stereo not given), the “Percent Effect” value turned out to be 4.861%.
For the compound `CCC[C@H]1CN(Cc2ccc(N(C)C)nc2)C[C@@H]1NC(=O)CCOC`, the “Percent Effect” value is recorded as -4.276%.
The same measure for `O=S1(=O)C[C@@H]2[C@H](C1)N(Cc1cc(Cl)cc(Cl)c1)CCN2CC1CC1`: 5.878%; for `COC(=O)CC(NC(=O)c1cccc(N2CCCC2=O)c1)C(=O)OC` (stereo not given): -7.194%; for `CCC(C)(C)NC(=O)c1ccc(NC(=O)NCc2cc(C)no2)cc1`: -4.635%.
Turning to `O=C(O)C(c1ccc2c(c1)OCO2)N1CCCC1` (stereo not given), the “Percent Effect” value is given as -31.26%.
Take `COc1cc2c(c(OC)c1OC)CCN(CCn1cncn1)CC2`: the “Percent Effect” value is given as 66.41%.
Regarding `COc1ccc(-c2cccc(-c3ccn(CCCN(C)C)n3)c2)nn1`, the “Percent Effect” value stood at -20.49%.
`Cc1cc(-c2cnc(NCc3ccccn3)nc2C(C)C)on1`: the “Percent Effect” value is given as 93.57%.
As for `COCC1c2c(cnn2CC2CC2)CCN1Cc1cc(C)on1.O=C(O)C(F)(F)F.O=C(O)C(F)(F)F` (stereo not given), the “Percent Effect” value was found to be 63.1%.
As to `Cc1ccc(=O)n(Cc2csc(N(C)C3CC3)n2)n1`, the “Percent Effect” value is recorded as 2.512%.
On to `Cc1nn(C)c(C)c1OCC(=O)N1CCCCC1`, for which the “Percent Effect” value is recorded as -9.266%.
For `CCCc1cc(C(=O)N(C)Cc2cccc3ncccc23)n(C)n1` the value was 20.91%; for `Cc1nn(C)c(Cl)c1C1CCCN1C(=O)c1ccc(C(N)=O)cn1` (stereo not given), 118.3%; for `COC(CNC(=O)c1ccc[nH]1)c1cccc(Cl)c1` (stereo not given), -25.79%.
The same measure for `CCn1nc(C)c(C(=O)N2C[C@@H](CN(C)C)[C@@H](CO)C2)c1C`: 106.8%; for `O=C(c1ccco1)N1CCN(Cc2nc(C3CC3)no2)CC1`: -17.27%.
The same measure for `N#Cc1cccc(N2CCCC3(CN(C(=O)[C@H]4CCCO4)CCO3)C2)c1` (stereo not given in full): -7.794%; for `CS(=O)(=O)NCc1cnc2n1CCN(Cc1ccsc1)CC2.O=C(O)C(F)(F)F`: -2.337%; for `CC(NC(=O)NCc1cccnc1N(C)C)c1cccs1` (stereo not given): 91.27%.
For the compound `CCC[C@H]1CN(Cc2ccc(N(C)C)nc2)C[C@@H]1NS(=O)(=O)CC`, the “Percent Effect” value is given as 9.48%.
As for `Cc1ccc(C2CN(C(=O)NCc3nnc4ccccn34)CCO2)o1` (stereo not given), the “Percent Effect” value is given as -6.842%.
On to `Cc1ccc(CN2CCOC3(CCCN(C(=O)c4ccco4)C3)C2)s1.O=C(O)C(F)(F)F` (stereo not given), for which the “Percent Effect” value is on record as 12.79%.
The same measure for `O=C(CN1CCOCC1)N1CCN(C2CCc3ccc(F)cc32)CC1` (stereo not given): -10.71%.
For `Cc1cc(N(C)C)nc(N2CCn3c(C)nnc3C2)n1`, the “Percent Effect” value is listed as -0.4749%.
The same measure for `CC(C)OCCN1CCC(Nc2ncc(Br)cn2)CC1`: 82.04%.
For `N#Cc1ccc(N2CCC3(CC2)CC(N2CCOCC2)CO3)cc1.O=C(O)C(F)(F)F` (stereo not given) the value was 99.84%.
As for `Cn1cc(N)c(-c2nnc3n2CCCC3)n1`, the “Percent Effect” value amounted to 140.1%.
On to `Cc1nc(CN2CCn3cc(CNC(=O)C4CCC4)nc3C2)cs1.O=C(O)C(F)(F)F`, for which the “Percent Effect” value was -18.19%.
Consider `CCN1C(=O)CO[C@@H]2CN(C(=O)C3CCOCC3)C[C@H]21`, for which the “Percent Effect” value is 7.95%.
Consider `Cc1nc(CN(C)C2CCN(Cc3cccc4cccnc34)C2)no1` (stereo not given), for which the “Percent Effect” value is given as 89.88%.
On to `COCCN1C(=O)[C@]2(CC[C@@H]3CN(C(=O)NCC(C)C)C[C@@H]32)N=C1C`, for which the “Percent Effect” value came out at -10.16%.
Turning to `N#Cc1cn(CCN2CCc3ccccc3C2)c(=O)[nH]c1=O`, the “Percent Effect” value stood at -7.012%.
As for `CC(NC(=O)C(C)(C)C#N)c1ccc(OCC2CC2)c(F)c1` (stereo not given), the “Percent Effect” value is reported as 5.136%.
The same measure for `O=C(C1=CCCCC1)N1CCO[C@H]2[C@H](Oc3ccccn3)CC[C@@H]21.O=C(O)C(F)(F)F`: -5.477%.
Consider `CC(C)[C@H]1COC(=O)N1Cc1nnc(-c2ccccc2)o1`, for which the “Percent Effect” value was -6.799%.
The same measure for `Cc1noc(Cl)c1CCC(=O)N1CCN(c2ncccn2)CC1`: 8.959%; for `Cc1ccc(-c2cn[nH]c2C2CCCN(c3cc(N)ncn3)C2)cc1` (stereo not given): -31.64%; for `COCCN1CCc2ccccc2NCCC1=O`: 80.29%.
With `CCc1nc(CNC2CCCc3c2cnn3CC)cs1` (stereo not given), the “Percent Effect” value is on record as 1.475%.
The same measure for `CCn1c(CC2CCN(C(=O)C3COCCO3)CC2)nn(C)c1=O` (stereo not given): -4.106%; for `CSC1(CNC(=O)NC(C)c2ccc(F)cc2)CCOCC1` (stereo not given): -5.884%.
With `CCN(C)S(=O)(=O)N1CCCC(c2nc(-c3ccccc3)c[nH]2)C1` (stereo not given), the “Percent Effect” value was -1.843%.
Take `CNC(=O)[C@@H]1CN(C(=O)C2CCC2)C[C@H]1c1ccnc(N2CCCC2)n1.Cl`: the “Percent Effect” value was determined as 84.63%.
For `Cc1noc(CN(C)c2ccccc2)n1`, the “Percent Effect” value is recorded as 0.05791%.
As for `CCS(=O)(=O)c1ccc2oc([C@H]3CCN(Cc4ccccc4)C3)nc2c1`, the “Percent Effect” value is reported as -9.259%.
The same measure for `Cc1ccc(C(=O)NCC(O)c2cnn(C)c2)c(Br)c1` (stereo not given): 99.45%; for `Cc1nc2sccn2c1C(=O)N1CCc2[nH]cnc2C1`: -1.15%.
The same measure for `Cl.O=C(NCC1CCCO1)c1cc(-c2ccncc2)c2cnccc2n1` (stereo not given): 81.36%.
Regarding `CCc1oc(C(=O)NCCNS(C)(=O)=O)cc1CN1CCCC1`, the “Percent Effect” value was 20.77%.
The same measure for `Cc1nc(C)n(CC2CN(Cc3cccnc3)Cc3nccn3C2)n1.O=C(O)C(F)(F)F.O=C(O)C(F)(F)F` (stereo not given): 6.866%; for `Cc1ccc(CN2C[C@H]3C(=O)N(CC4CC4)C[C@@]3(C(=O)O)C2)c(F)c1F`: 26.68%; for `Cn1cc(CN2CCO[C@@H]3CN(C4CCCC4)C[C@@H]3C2)cn1.O=C(O)C(F)(F)F.O=C(O)C(F)(F)F`: -1.397%.
For `CN(C(=O)Cc1ccc2c(c1)OCCO2)C1CCCCC1` the value was -4.303%; for `Cc1ccc(CNC(=O)c2ccc(S(=O)(=O)N3C[C@@H]4C[C@H]3CN4)cc2)o1`, 13.35%.
For the compound `CN(C)C(CNC(=O)N(Cc1ccco1)C1CC1)c1cccs1` (stereo not given), the “Percent Effect” value turned out to be 11.82%.
Take `CC(C(=O)N1CCN(CCOc2ccccc2)CC1)n1cc(Cl)cn1` (stereo not given): the “Percent Effect” value was determined as 9.787%.
For `COCCS(=O)(=O)N1CCN(c2cccc(O)c2)CC1` the value was 9.959%.
`O=C(Nc1cc[nH]n1)c1ccc(COCC(F)(F)F)cc1`: the “Percent Effect” value is 87.88%.
For `Cn1nc(COCC2CC2)c2c1CN(CC1CC1)CC2.O=C(O)C(F)(F)F.O=C(O)C(F)(F)F` the value was 100.4%; for `CCS(=O)(=O)CCCN1CCSCC1c1ccc(Cl)cc1` (stereo not given), 4.065%.
For `O=C(NCCn1ccnc1)N1CCN(Cc2ccco2)CC1` the value was 103.9%.
Consider `COCc1ncn2c1CN(C(=O)c1ccc[nH]1)CC2`, for which the “Percent Effect” value was determined as 111%.
For `O=C(c1ccccc1)N1CCCN(C(=O)c2ncncc2Cl)CC1` the value was 22.3%; for `Cc1cnc(C)c(N2CCN(CCCc3ccncc3)CC2)n1`, -5.646%; for `CN(C)Cc1ccnc(C2CCCN2Cc2ccncc2)n1` (stereo not given), -6.271%.
The same measure for `CC(C)N1CCCC2(CCN(C(=O)COCC(F)(F)C(F)F)C2)C1=O` (stereo not given): -9.489%.
The same measure for `CC(=O)N1CC(=O)N(c2cnn(C)c2)CC12CCN(Cc1ccoc1)C2` (stereo not given): -11.13%; for `CCN(CCNC(=O)c1ccccc1OCCOC)C1CC1`: 11.11%.
Regarding `CN(Cc1ccsc1)C(=O)COC(=O)c1cc(Cl)c[nH]1`, the “Percent Effect” value turned out to be 107.8%.
The same measure for `Cc1occc1C(=O)N1CCCC2(CCN(CCN3CCCC3)C2=O)C1.O=C(O)C(F)(F)F` (stereo not given): -1.514%.
As to `Cc1nnc(NCc2ccc(Br)cc2)o1`, the “Percent Effect” value is reported as -15.89%.
The same measure for `CC(C)Nc1cc(-c2c[nH]nc2C2CCN(C(=O)C3CCC3)C2)ccn1` (stereo not given): 269%.
The same measure for `O=C(O)C(F)(F)F.O=S(=O)(C1CC1)N1C[C@@H]2CN(Cc3cccs3)CCO[C@@H]2C1`: 9.308%; for `Cc1cc(C)n(CC2(CNC(=O)C(c3ccccc3C)N(C)C)CC2)n1` (stereo not given): -3.627%; for `CN(C)c1ncnc2c1CCN(C(=O)c1sccc1S(N)(=O)=O)C2`: -19.94%.
The same measure for `Cc1cc(N2CCCN(c3ccnc(C)c3)CC2)ccn1`: 10.82%.
